# Measured values published in PubChem BioAssay (NCI).
# The panel holds about 83,000 compounds, 20% with a hit somewhere; the sample as a whole holds those more often.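 Interpretation: 100, growth as untreated; towards 0, rising growth inhibition; 0, no net growth; 0 to -100, cell death. Compounds scoring below 10 were considered active.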 Values without a mark were called inactive. Calls of active or inactive are those of the source.
# Assays:
# Experiment in all cases: NCI-60 one-dose screen, 48 h (100 = growth as untreated, 0 = no growth, -100 = all killed)
# HCT-15 colon = details: 10 µM unless noted
# HT29 colon = details: 10 µM unless noted
# SNB-75 CNS = details: 10 µM unless noted
# SNB-19 CNS = details: 10 µM unless noted
# U251 CNS = details: 10 µM unless noted
# PC-3 prostate = details: 10 µM unless noted
# SK-MEL-5 melanoma = details: 10 µM unless noted
# UACC-62 melanoma = details: 10 µM unless noted
# LOX IMVI melanoma = details: 10 µM
# SK-MEL-28 melanoma = details: 10 µM unless noted
Compound,growth (HCT-15 colon),growth (HT29 colon),growth (SNB-75 CNS),growth (SNB-19 CNS),growth (U251 CNS),growth (PC-3 prostate),growth (SK-MEL-5 melanoma),growth (UACC-62 melanoma),growth (LOX IMVI melanoma),growth (SK-MEL-28 melanoma)
O=C(N/N=C\c1ccc(Cl)cc1Cl)c1ccncc1,102%,90.1%,77.4%,92.8%,92.7%,94%,98.9%,106%,85.4%,103%
N#C/C(=C\c1ccc(C#N)cc1)C(=O)c1ccccc1,95.7%,104%,77.8%,93.4%,94.3%,87.6%,106%,92.8%,98.8%,121%
CC1(C)OC2C(CO)OC(n3ccc(=O)[nH]c3=O)C2O1 (stereo not given),102%,94.3%,106%,100%,87.6%,90.2%,97.9%,93.9%,101%,108%
O=C(c1ccc(Cl)cc1)N1CCCCC1,98.5%,101%,88.5%,93.7%,94.7%,97.8%,100%,95%,97.6%,101%
CC(=O)Nc1ccc(C(=O)c2ccc(S(=O)(=O)Nc3ccccc3)cc2)cc1,104%,96.7%,78.1%,80.3%,91.9%,87.2%,89.8%,83.1%,91.6%,114%
Cc1ccc(Cc2ccc(C)cc2)cc1,101%,105%,101%,109%,101%,100%,101%,104%,99.4%,107%
COc1cc(C(=O)O)c(O)c(C(C)(C)C)c1,108%,109%,96.8%,98.9%,95.2%,97.6%,96.5%,104%,98.8%,109%
CCCCc1ccc2nc(NC(=O)OC)[nH]c2c1,7.85% (active),12.2%,65.1%,14.7%,22.2%,22.5%,-49.2% (active),41%,25.2%,58.8%
CCCCn1cnc2c(=O)[nH]cnc21,105%,104%,89.6%,96.9%,109%,94.2%,119%,95.7%,109%,107%
CCN(CC)CCCC(C)NC(=S)N/N=C(\C)c1ccccn1 (stereo not given),32.7%,35.8%,61.9%,45.7%,37.2%,41.1%,37.8%,22.3%,39.3%,67.5%
O=S(=O)(O)c1cccc2cccnc12,117%,122%,98.2%,106%,113%,86.8%,107%,109%,107%,97.3%
ON1CCCC1,101%,95.3%,83.2%,103%,100%,101%,109%,105%,94.8%,106%
CC(=O)NC(CCC(=O)c1ccccc1)C(=O)O (stereo not given),104%,93.6%,90%,101%,87.6%,80.2%,97%,97.4%,100%,105%
CC(=O)c1cc(O)ccc1O,107%,104%,103%,97.9%,104%,98.3%,113%,96.6%,98.9%,109%
O=C(O)C1CCCN1C(=O)OCc1ccccc1 (stereo not given),108%,97.6%,81.6%,104%,108%,108%,104%,109%,88.4%,105%
NC(=S)N/N=C/c1ccc(OC(=O)COc2ccccc2)cn1,76.8%,84.1%,59.3%,74.9%,42.3%,63.9%,38.4%,13.9%,19.1%,83%
c1ccc(Nc2ccccn2)nc1,95.7%,100%,82.3%,97.5%,91.8%,95.9%,103%,94.1%,95.7%,118%
CCN(C(C)=O)c1ccc([N+](=O)[O-])cc1,109%,104%,108%,101%,90.8%,97.5%,96.2%,97.5%,98.6%,106%
Oc1cc(O)c2c(c1)O[C@H](c1ccc(O)c(O)c1)[C@@H](O)C2,100%,97.5%,83.6%,101%,97.9%,93.3%,104%,106%,100%,110%
CC1(c2ccccc2)CO1 (stereo not given),102%,112%,89.9%,102%,97.6%,104%,105%,104%,103%,105%
COc1ccc(C2CCCCC2=O)cc1 (stereo not given),98.6%,108%,101%,111%,99%,95.4%,110%,110%,96.6%,111%
O=C1NCC2CCCC1C2 (stereo not given),104%,105%,77.2%,99.6%,112%,114%,107%,105%,103%,110%
CCNC(=O)OCCc1c2ccccc2nc2ccccc12,104%,103%,81.3%,111%,97%,43.9%,104%,99.1%,88.4%,97.7%
CCNC(=O)Oc1ccc[nH]c1=O,97.9%,109%,85.3%,98.8%,104%,96.5%,95.2%,96.1%,99.1%,125%
O=C1NC(=O)C(c2ccccc2)O1 (stereo not given),107%,105%,93.2%,109%,101%,102%,104%,105%,97.4%,109%
CSCC[C@@H]1C(=O)N(C)[C@H](C(C)(C)C)N1C(=O)c1ccccc1,113%,116%,85.2%,114%,99.3%,104%,106%,101%,95.4%,107%
CCOC(=O)c1c[nH][nH]c1=O,103%,105%,118%,99.1%,103%,108%,105%,96.2%,97.8%,127%
CN(C)c1ccc(O)c2c1CC1CC3C(N(C)C)C(=O)C(C(N)=O)=C(O)C3(O)C(=O)C1=C2O (stereo not given),25.4%,57.5%,55.8%,55.5%,25.7%,34.6%,25.6%,29%,29.3%,47.4%
